# Fam108B inh: mouse Fam108B serine hydrolase inhibitors, primary screen, counter-screen for RBBP9 inhibitor project, biochemical, fluorescence polarization. recombinant Fam108B, FP-Rh probe fluorescence polarization. inhibition, % at 9.51 µM. 300,000 compounds, 0.33% hits. AID 1947, 2009;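 active means inhibition above the screen mean inhibition plus 3 SD, computed separately per campaign, cut at about 18% in these data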;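 further: inhibitors lower polarization as less probe binds the enzyme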
# LYPLA1 inh: LYPLA1 inhibitors, primary screen, counter-screen for PME1 inhibitor project, biochemical, fluorescence polarization, FP-Rh probe ABPP; recombinant LYPLA1; inhibition, % at 5.9 µM; 320,000 compounds, 0.16% hits; AID 2174, 2009;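 active means inhibition above the mean of all tested compounds plus 3 SD, set per campaign, cut at about 14% in these data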;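 further: inhibitors block serine hydrolase probe labeling of LYPLA1 so polarization falls; 0% = enzyme with DMSO and 100% = wells lacking LYPLA1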
# PAD4 FP inh: human PAD4 inhibitors, primary screen, biochemical, fluorescence polarization, 1536-well format; Protein-arginine deiminase type-4 (Homo sapiens), Q9UM07; recombinant PAD4, RCA probe fluorescence polarization; AID 485272, 2010; inhibition, % at 6.36 µM; 330,000 compounds, 0.41% hits;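 active means percent inhibition above a cutoff equal to the mean of all tested compounds plus 3 SD, cut at about 15% in these data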;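 further: 0% = PAD4 with RCA probe and DMSO and 100% = probe without PAD4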
# PME-1 inh: PME-1 inhibitors via competitive probe labeling, primary screen, biochemical, fluorescence polarization, FP-Rh probe, HTS; recombinant PME-1; inhibition, % at 5.9 µM; 320,000 compounds, 0.53% hits; Protein phosphatase methylesterase 1 (Homo sapiens), Q9Y570;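 active means inhibition above the campaign mean of all compounds plus 3 SD, cut at about 26% in these data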;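 further: competitive labeling of PME-1 active site by serine hydrolase directed probe; 0% = PME-1 with DMSO and 100% = wells lacking PME-1 enzyme; inhibitors block probe labeling so polarization falls and inhibition rises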
# GSTO1 inh: inhibitors of recombinant GSTO1, primary screen, counter-screen for RBBP9 inhibitor project, biochemical, fluorescence polarization. AID 1974, 2009. activity-based probe fluorescence polarization. 300,000 compounds, 1.1% hits. inhibition, % at 5.96 µM;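 active means inhibition above the campaign mean inhibition plus 3 SD, cut at about 35% in these data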;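 further: 0% = GSTO1-1 with DMSO and 100% = wells lacking GSTO1-1 enzyme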
# Target sequence (P78417 whole entry, looked up): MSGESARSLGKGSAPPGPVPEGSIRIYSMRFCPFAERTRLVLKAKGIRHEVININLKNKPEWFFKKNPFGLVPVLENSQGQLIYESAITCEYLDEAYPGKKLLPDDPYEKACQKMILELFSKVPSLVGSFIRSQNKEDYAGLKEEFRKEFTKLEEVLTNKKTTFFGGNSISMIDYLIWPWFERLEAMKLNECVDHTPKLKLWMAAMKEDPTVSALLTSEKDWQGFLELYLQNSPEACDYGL
# LYPLA2 inh: LYPLA2 inhibitors, primary screen, counter-screen for PME1 inhibitor project, biochemical, fluorescence polarization, FP-Rh probe ABPP; Acyl-protein thioesterase 2 (Homo sapiens), O95372; inhibition, % at 5.9 µM; recombinant LYPLA2; 320,000 compounds, 0.38% hits;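 active means inhibition above the screen-wide mean plus 3 SD, limit set per campaign, cut at about 26% in these data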;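 further: 0% = LYPLA2 with DMSO and 100% = wells lacking LYPLA2 enzyme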
# Target sequence (O95372 whole entry, looked up): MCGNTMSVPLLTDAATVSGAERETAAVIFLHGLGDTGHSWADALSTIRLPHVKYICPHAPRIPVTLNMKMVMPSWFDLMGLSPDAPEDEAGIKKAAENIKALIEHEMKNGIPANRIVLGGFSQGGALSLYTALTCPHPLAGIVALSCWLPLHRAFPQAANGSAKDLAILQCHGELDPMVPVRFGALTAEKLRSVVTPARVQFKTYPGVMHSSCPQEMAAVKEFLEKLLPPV
# PAD4 FP conf: human PAD4 inhibitors, confirmation, biochemical, fluorescence polarization; shares compounds with PAD4 FP inh; AID 488796, 2010; 1,200 compounds, 28% hits; recombinant PAD4, RCA probe fluorescence polarization; inhibition, % at 6.36 µM;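 active means mean inhibition across replicates above the hit cutoff set by the earlier primary screen, cut at about 15% in these data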;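 further: inhibitors block active-site labeling by the probe so polarization falls; 0% = PAD4 with probe and DMSO and 100% = probe without PAD4 enzyme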
# The depositor's hits bear a star; . = not tested or not shown. The list is not random: actives were taken first. Their share in the collection is about 1.8%.
SMILES,Fam108B inh,LYPLA1 inh,PAD4 FP inh,PME-1 inh,GSTO1 inh,LYPLA2 inh,PAD4 FP conf
O=c1c2ccccc2sn1-c1ccc(F)cc1,.,1,42*,-1,.,10,29*
COc1cc(S(=O)(=O)NCc2ccccn2)ccc1Cl,-3,2,0,1,5,-4,.
Cc1cc2cc(CNC(=O)c3ccc(S(=O)(=O)N4CCCCC4)cc3)ccc2n1C,-1,0,31*,-7,-2,-6,-3
Cc1cccc(Oc2coc3cc(OC(=O)c4cccs4)ccc3c2=O)c1,-6,3,2,1,4,16,.
CC12CCC(C(=Nc3ccc(N=C4C(=O)C5(C)CCC4C5(C)C)cc3)C1=O)C2(C)C,3,2,45*,9,8,4,-3
CCCC(C)NC(=O)C1c2ccccc2Oc2ccccc21 (stereo not drawn),-3,-2,0,1,-4,1,.
Cc1ccc(NC(=O)CCNS(=O)(=O)c2ccc3[nH]c(=O)oc3c2)cc1F,0,1,21*,1,-1,6,4
COc1ccccc1-c1nc(C(=O)NCC2CCCO2)cc2c1[nH]c1ccccc12 (stereo not drawn),-2,-1,37*,-11,-17,-7,33*
CC(=O)Nc1cc(NC(C)=O)cc(C(=O)OCC(=O)c2ccc3c(c2)OCO3)c1,3,2,-6,1,13,11,.
CC(=O)Nc1ccc(S(=O)(=O)NCCN2CCNC2=O)cc1Cl,0,0,2,0,2,-1,.
CC(=O)N1CC(C)Oc2ccc(S(=O)(=O)NC(CC(=O)O)c3cc(C)ccc3C)cc21 (stereo not drawn),1,0,-5,-2,0,2,.
CC(=O)Nc1nc(=O)c2ccccc2s1,-4,1,4,2,5,1,.
COc1ccc(CNC(=O)C/C(C)=N/NC(=O)C23CC4CC(CC(C4)C2)C3)cc1,3,-2,-1,-1,0,-1,.
Cc1ccc2[nH]c(C(=O)O)c(-c3ccccc3)c2c1,-2,2,5,-1,6,-1,.
NS(=O)(=O)c1ccc(N/C=C\C(=O)c2ccc(F)cc2)cc1,-1,1,-2,4,2,2,.
CC(=O)N1CC[n+]2c(-c3ccc(Cl)cc3)csc21,2,-3,22*,0,7,4,6
O=C(NN=Cc1ccccc1OC(F)F)c1cccc(S(=O)(=O)N2CCCC2)c1,.,.,2,.,.,.,.
Cc1cc2c(cc1C)N(C(=O)CSc1nncn1C)C(C)(C)c1ssc(=S)c1-2,0,2,33*,8,-6,6,33*
CCc1cc(C(=O)N2CCN(S(=O)(=O)c3ccccc3F)CC2)sc1C,.,1,-1,3,.,2,.
CC(=O)NC1=NN(c2ccccc2)C(=O)C1,-5,-3,43*,-8,13,-4,3
O=C(Nc1ccc(Cc2ccncc2)cc1)c1ccc(Cl)c([N+](=O)[O-])c1,-3,-4,-5,4,-4,-8,.
Cc1ccccc1C(=O)N/N=C/c1ccc([N+](=O)[O-])s1,1,4,-2,0,26,13,.
CC1CCCC(C)N1C(=O)COC(=O)Cc1ccc(Cl)cc1 (stereo not drawn),-4,-4,-2,0,17,-5,.
CC(C)c1ccc(N(C(=O)c2cc3ccccc3oc2=O)C2C=CS(=O)(=O)C2)cc1 (stereo not drawn),1,-4,17*,-4,4,1,-5
Cc1ccc(C(=O)OCC(=O)NC(C)c2ccccc2)s1 (stereo not drawn),.,.,-1,.,.,.,.
SMILES,Fam108B inh,LYPLA1 inh,PAD4 FP inh,PME-1 inh,GSTO1 inh,LYPLA2 inh,PAD4 FP conf
CCCCCn1c(NC(=O)c2ccco2)c(S(=O)(=O)c2ccc(C)cc2)c2nc3ccccc3nc21,-3,-2,-10,2,12,-2,.
O=C(Nc1ccccc1)c1ccc(C(=O)Nc2ccccc2)nc1,1,0,-2,1,1,3,.
O=C(/C=C/c1ccccc1)Nc1cc(S(=O)(=O)N2CCOCC2)ccc1N1CCCC1,2,0,-5,2,0,4,.
Cc1nnc(SCC(=O)c2ccc(Cl)cc2)n(N)c1=O,2,-1,26*,-6,3,-4,3
Cc1ccc(-n2c(C)nnc2SCC(=O)N(C)C2CCS(=O)(=O)C2)cc1 (stereo not drawn),.,-3,-3,6,.,-8,.
C=CCN1CN(S(=O)(=O)c2cccc(Cl)c2)c2nc3ccccc3nc21,-5,0,46*,9,-1,6,3
O=C1CSC(c2ccccc2O)N1Cc1ccccc1 (stereo not drawn),-2,0,41*,-5,5,-4,0
Cc1ccc[n+](CC(=O)Nc2cccc([N+](=O)[O-])c2)c1,0,2,2,4,2,0,.
COc1cccc(OCC(O)CN2CCOCC2)c1 (stereo not drawn),-2,-2,-5,2,2,-4,.
CC(=O)c1ccc(C(=O)Nc2nnc(-c3ccc(Cl)cc3)o2)cc1,2,-1,-1,6,-3,-2,.
CCOC(=O)c1c2c3c(cccc3[nH]c1=O)C(=O)c1ccccc1-2,3,1,-4,9,6,7,.
O=C(CCS(=O)(=O)Cc1ccc(Cl)cc1)NCCCN1CCOCC1,4,2,-2,4,3,1,.
NNC(=O)c1snnc1-c1ccccc1,-1,-1,40*,-2,0,3,14
CS(=O)(=O)c1ccc(C(=O)Nc2cccc(-c3nc4ccccc4[nH]3)c2)cc1,-8,-17,28*,-26,-14,-21,13
CCOc1ccc2[nH]c(SCC(=O)OC)c([N+](=O)[O-])c2c1,-1,-1,35*,2,8,-4,38*
CCOC(=O)c1c(C)[nH]c(C2=NNC(=NC3CC3)SC2)c1C,4,-1,17*,0,11,6,12
